Records with an inconclusive call do not appear. Activity calls are given as the source filed them. Calls follow the shape of the dose curve; as a rule, active = well fitted cell-killing curve with a large enough effect; inconclusive = small, poorly fitted or top-dose-only effect; inactive = no such curve, though single readings can be large or run the other way.
Assay: qHTS of pediatric cancer cell lines to identify multiple opportunities for drug repurposing: Primary screen for SK-N-SH cells (AID 1347098); also: nearly all actives have a fitted effect of over 65% in size; also: potency is read from the fitted curve at half-maximal effect;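 as to activity change, negative = cytotoxic: DMSO served as neutral control and bortezomib at 2.3 µM as positive control; % is scaled to controls: 0 for no effect and ±100 for the full control effect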
Conditions: SK-N-SH viability, CellTiter-Glo luminescence, 48 h; series mostly up to 57 µM; activity change, negative = cytotoxic: at the top concentration
Method in brief: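 Cells (500-1,000/well) rested 5 h, then received compounds for 48 h; metabolically active cells were measured by CellTiter-Glo luminescence. Final concentrations spanned up to 46 µM (MIPE, 11-point) or 0.59 nM-46 µM (NPC, 8-point) in primary screens, 11-point in follow-ups.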

Structure (SMILES)	activity change, negative = cytotoxic	Potency
COc1c(N2C[C@@H]3CCCN[C@@H]3C2)c(F)cc2c(=O)c(C(=O)O)cn(C3CC3)c12	0.0786% (inactive)	–
CCO[C@H](Cc1ccc(OCCc2ccc(OS(C)(=O)=O)cc2)cc1)C(=O)O	-15.8% (inactive)	–
COC(=O)c1cc(S(N)(=O)=O)ccc1OC	3.46% (inactive)	–
Cc1ccc(C(=O)Oc2ccc(C(O)CNC(C)(C)C)cc2OC(=O)c2ccc(C)cc2)cc1 (centres undefined)	-22.3% (inactive)	–
O=C(O)c1ccccc1Nc1cc(Cl)ccc1C(=O)O	–	11.9 µM (active)
CN(C)C(=O)CNC(=O)Cc1ccccc1	4.48% (inactive)	–
C[C@]12CCC(=O)C=C1CC[C@@H]1[C@@H]2[C@@H](O)C[C@@]2(C)[C@H]1CC[C@]2(O)C(=O)COC(=O)CCC(=O)O	18% (inactive)	–
C=C(C)C(=O)OCC(O)CO (centres undefined)	-5.35% (inactive)	–
Cc1ccccc1N1CCN(CCc2nnc3n2CCCC3)CC1	1.09% (inactive)	–
CCCCCCCCCCCCCCCCCCN(C)C	11.8% (inactive)	–
CCCCCCCCCCCCCCCC[n+]1ccccc1	–	7.7 µM (active)
COc1cc(OC)nc(O[C@H](C(=O)O)C(OC)(c2ccccc2)c2ccccc2)n1	-20% (inactive)	–

Assay: qHTS of pediatric cancer cell lines to identify multiple opportunities for drug repurposing: Primary screen for NB1643 cells (AID 1347099);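 also: plate controls were DMSO neutral control for no effect and bortezomib positive control for full effect; nearly all actives have a fitted effect of over 50% in size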
Conditions: NB1643 neuroblastoma viability, CellTiter-Glo luminescence, 48 h; series mostly up to 46 µM; activity change, negative = cytotoxic: at the top concentration
Method in brief: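 Following a 5-hour attachment period, cells at 500-1,000/well received compounds and were cultured for 48 hours. CellTiter-Glo was added and luminescence read to estimate viable, metabolically active cells.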

Structure (SMILES)	activity change, negative = cytotoxic
CC(C)(C)NCC(O)COc1ccccc1OCC1CCCO1 (centres undefined)	14.4% (inactive)
Cc1cc(O)c2c(O)c3c(O)cccc3cc2c1	2.84% (inactive)
CCC(C(=O)OCCN1CCOC(c2ccccc2)C1C)c1ccccc1 (centres undefined)	16.5% (inactive)
O=C1[C@@H]2[C@H]3CC[C@H](C3)[C@@H]2C(=O)N1CCCCN1CCN(c2ncccn2)CC1	0% (inactive)
O=C1CC2(CCCC2)CC(=O)N1CCNCC1COc2ccccc2O1 (centres undefined)	9.88% (inactive)
CO/N=C(\C(=O)O)c1csc(NC(=O)CCl)n1	14.1% (inactive)
CC(=O)OCC(=O)Nc1cc(C#N)cc(NC(=O)COC(C)=O)c1Cl	23.2% (inactive)
O=C(O)c1ccc(OCCN2CCCCC2)cc1	14.5% (inactive)
O=C(O)C(=O)Nc1cccc(-c2nn[nH]n2)c1	4.4% (inactive)
OCCc1ccccc1	-1.73% (inactive)
CN1C(=O)c2ccccc2C1=O	12.1% [at 92.7 µM] (inactive)
CCCCOCCOC(=O)c1cccnc1	16.5% (inactive)
Nc1ccc(C(=O)N2CC3CC(CN(Cc4ccccc4)C3)C2)cc1	12.5% (inactive)
Cc1[nH]cnc1-c1ccc(Cl)cc1	23.5% (inactive)
COc1cc(C(=O)OC(COCCC(C)C)CN2CCOCC2)cc(OC)c1OC (centres undefined)	0% (inactive)
C[C@H]1C[C@@H]2[C@H]([C@@H](O)C[C@@]3(C)[C@H]2CC[C@]3(O)C(=O)CO)[C@@]2(C)C=CC(=O)C=C12	4.19% (inactive)
CC(Oc1c(Cl)cccc1Cl)C1=NCCN1 (centres undefined)	-12.2% (inactive)
COC(=O)c1cc(Cl)ccc1OC	7.86% (inactive)
Cc1ccc2ccc(Cl)cc2n1	17.6% (inactive)
Oc1cccc2[nH]ccc12	-1.65% (inactive)
CN(C)CCN1CCN(c2cccc(Cl)c2)C1=O	5.04% (inactive)
Cc1ccc(C(C)OC(=O)C2(C)CCC(C(=O)O)C2(C)C)cc1 (centres undefined)	8.48% (inactive)
N#CC1(c2ccc(F)cc2)CCC(=O)CC1	-3.67% (inactive)
O=C(O)CNC(=O)CNC(=O)CNC(=O)CSC(=O)c1ccccc1	6.53% (inactive)
NC(=O)COCCN1CCN(C(c2ccccc2)c2ccc(Cl)cc2)CC1 (centres undefined)	-1.21% (inactive)
C1=CC2C3C=CC(C3)C2C1 (centres undefined)	19.1% [at 92.7 µM] (inactive)
OC1(c2ccccc2)CCNCC1	2.01% (inactive)

Source: PubChem BioAssay (NCATS)
